Experimental data as given in PubChem BioAssay (Tox21).
Records with an inconclusive call do not appear. Calls of active or inactive are those of the source. Unless noted, the call rests on the fitted dose curve.

Experiments:
[1] = Nuclear factor erythroid 2-related factor 2/antioxidant responsive element (Nrf2/ARE) small molecule agonists: qHTS cell viability counter screen in human keratinocytes (AID 1919968; active means well fitted curve in the direction sought with a large enough effect in the repeat runs; an effect the other way counts as inactive or inconclusive; further: nearly all actives have a fitted effect of over 55% in size)
Method in brief: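 Cytotoxicity was multiplexed with the Nrf2/ARE luciferase assay in the same wells. Stably transfected HaCaT keratinocytes were treated with test compounds for 23 h at 37 C. Cell viability was then measured by CellTiter-Fluor fluorescence.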

[2] = Nuclear factor erythroid 2-related factor 2/antioxidant responsive element (Nrf2/ARE) small molecule agonists: luciferase reporter gene qHTS assay in human keratinocytes (AID 1919969); further: nearly all actives have a fitted effect of over 35% in size; further: potency means the concentration at half of the fitted maximal effect
[3] = biological target: Gonadotropin-releasing hormone receptor (Homo sapiens) (UniProt P30968); experiment: Human gonadotropin-releasing hormone receptor (GnRHR) small molecule agonists, calcium flux assay in GnRHR-HEK293 cells (AID 1920063); further: nearly all actives have a fitted effect of over 35% in size
Gonadotropin-releasing hormone receptor (Homo sapiens), sequence (P30968 whole entry, looked up): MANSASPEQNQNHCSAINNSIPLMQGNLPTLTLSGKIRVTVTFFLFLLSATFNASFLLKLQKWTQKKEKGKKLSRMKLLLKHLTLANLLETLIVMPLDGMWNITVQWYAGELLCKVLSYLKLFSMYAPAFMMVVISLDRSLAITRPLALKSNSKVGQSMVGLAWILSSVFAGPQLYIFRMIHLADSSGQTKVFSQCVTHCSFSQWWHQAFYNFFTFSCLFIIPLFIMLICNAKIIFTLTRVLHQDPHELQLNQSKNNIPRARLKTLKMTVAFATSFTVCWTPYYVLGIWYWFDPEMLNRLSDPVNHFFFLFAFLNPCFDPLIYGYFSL
Method in brief: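 Agonist activity was measured as intracellular calcium flux in HEK293 cells engineered to stably express human GnRHR. After dye loading for 1 hour at 37 C, compounds in DMSO were added and fluorescence was followed for 3 minutes.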

[4] = biological target: KiSS-1 receptor (Homo sapiens) (UniProt Q969F8); experiment: Human kisspeptin (KISS1R) small molecule agonists, calcium flux assay in KISS1R-HEK293 cells (AID 1920064; active means well fitted curve in the direction sought with a large enough effect in the repeat runs; an effect the other way counts as inactive or inconclusive)
KiSS-1 receptor (Homo sapiens), sequence (Q969F8 whole entry, looked up): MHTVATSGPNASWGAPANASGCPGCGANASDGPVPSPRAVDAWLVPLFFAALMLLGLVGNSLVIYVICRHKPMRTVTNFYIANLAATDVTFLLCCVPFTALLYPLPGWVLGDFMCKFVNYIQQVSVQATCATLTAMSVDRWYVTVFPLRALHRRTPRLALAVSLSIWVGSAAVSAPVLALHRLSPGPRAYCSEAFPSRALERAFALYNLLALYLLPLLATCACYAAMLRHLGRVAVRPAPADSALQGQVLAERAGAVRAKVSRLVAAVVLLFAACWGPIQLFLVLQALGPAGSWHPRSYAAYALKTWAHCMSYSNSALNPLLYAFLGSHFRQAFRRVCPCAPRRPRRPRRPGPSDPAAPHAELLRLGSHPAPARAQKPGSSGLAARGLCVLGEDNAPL
Method in brief: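 Agonist activity is monitored as intracellular calcium rise in engineered HEK293 cells carrying human KISS1R. Cells are dye-loaded for 1 h at 37 C before compound addition, and fluorescence is recorded for 3 min.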

[5] = G protein-coupled receptor (GPCR) small molecule agonists, calcium flux assay: HEK293 wild type cell line counter screen (AID 1920065)
Method in brief: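 Seed cells, incubate 18 h (37 C, 5% CO2); add calcium dye, 1 h at 37 C; pin-transfer compounds, ATP control or DMSO; read fluorescence 480/540 nm each second for 3 min.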

[6] = p53 small molecule agonists, cell-based qHTS assay with human liver microsomes: qHTS cell viability counter screen (AID 1963579); further: nearly all actives have a fitted effect of over 45% in size; further: potency means the concentration at half of the fitted maximal effect
Method in brief: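 p53RE-bla cells, 4,000/well, dosed 5 hours after plating, with human liver microsomes (0.5 mg/mL final) plus NADPH (0.5 mg/mL final), 16 hours at 37 C. Viability read as CellTiter-Glo luminescence after 30 min at room temperature.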

[7] = p53 small molecule agonists, cell-based qHTS assay with rat liver microsomes: qHTS cell viability counter screen (AID 1963580); further: nearly all actives have a fitted effect of over 45% in size
Method in brief: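 Rat liver microsome (0.5 mg/mL final) and NADPH (0.5 mg/mL final) co-incubation with compounds for 16 h at 37 C on HCT-116 p53RE-bla cells; cytotoxicity taken from intracellular ATP luminescence.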

[8] = p53 small molecule agonists, cell-based qHTS assay: qHTS cell viability counter screen (AID 1963581); further: nearly all actives have a fitted effect of over 45% in size
Method in brief: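 Viability was counter-screened in parallel with the p53 agonist reporter by measuring intracellular ATP luminescence in the same HCT-116 p53RE-bla wells after 16 h compound treatment at 37 C.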

[9] = biological target: 5-hydroxytryptamine receptor 2A (Homo sapiens) (UniProt P28223); experiment: 5-hydroxytryptamine receptor 2A (HTR2A) small molecule antagonists, cell-based qHTS assay (AID 1963586); further: nearly all actives have a fitted effect of over 45% in size; further: potency means the concentration at half of the fitted maximal effect
5-hydroxytryptamine receptor 2A (Homo sapiens), sequence (P28223 whole entry, looked up): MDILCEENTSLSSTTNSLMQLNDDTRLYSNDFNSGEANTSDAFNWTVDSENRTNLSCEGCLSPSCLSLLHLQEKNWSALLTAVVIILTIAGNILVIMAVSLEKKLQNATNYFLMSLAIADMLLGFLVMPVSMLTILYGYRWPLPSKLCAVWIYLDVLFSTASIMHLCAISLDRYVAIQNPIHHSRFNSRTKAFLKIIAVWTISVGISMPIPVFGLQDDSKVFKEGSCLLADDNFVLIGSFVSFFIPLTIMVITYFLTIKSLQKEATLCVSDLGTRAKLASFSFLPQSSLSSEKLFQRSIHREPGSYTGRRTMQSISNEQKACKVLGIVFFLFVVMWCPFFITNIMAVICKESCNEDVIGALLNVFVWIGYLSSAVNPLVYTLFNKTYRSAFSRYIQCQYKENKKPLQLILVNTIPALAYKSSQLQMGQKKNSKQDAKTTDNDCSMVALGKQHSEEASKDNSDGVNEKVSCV
Method in brief: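 CHO cells stably expressing human HTR2A were plated for 18 h at 37 C, then loaded with calcium dye for 1 h. Compounds were preincubated 5 min at room temperature before DOI (4 nM solution) was added. Kinetic fluorescence was read for 3 min.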

[10] = biological target: 5-hydroxytryptamine receptor 2A (Homo sapiens) (UniProt P28223); experiment: 5-hydroxytryptamine receptor 2A (HTR2A) small molecule agonists, cell-based qHTS assay (AID 1963587); further: nearly all actives have a fitted effect of over 30% in size; further: potency means the concentration at half of the fitted maximal effect
Method in brief: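 Kinetic calcium-flux fluorescence (2 min, 1 sec intervals) after compound addition in agonist mode. HTR2A-CHO cells were cultured 18 h, then dye-loaded 1 h at 37 C.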

[11] = biological target: Muscarinic acetylcholine receptor M1 (Homo sapiens) (UniProt P11229); experiment: Cholinergic receptor muscarinic 1 (CHRM1) small molecule antagonists, cell-based qHTS assay (AID 1963588); further: nearly all actives have a fitted effect of over 40% in size
Muscarinic acetylcholine receptor M1 (Homo sapiens), sequence (P11229 whole entry, looked up): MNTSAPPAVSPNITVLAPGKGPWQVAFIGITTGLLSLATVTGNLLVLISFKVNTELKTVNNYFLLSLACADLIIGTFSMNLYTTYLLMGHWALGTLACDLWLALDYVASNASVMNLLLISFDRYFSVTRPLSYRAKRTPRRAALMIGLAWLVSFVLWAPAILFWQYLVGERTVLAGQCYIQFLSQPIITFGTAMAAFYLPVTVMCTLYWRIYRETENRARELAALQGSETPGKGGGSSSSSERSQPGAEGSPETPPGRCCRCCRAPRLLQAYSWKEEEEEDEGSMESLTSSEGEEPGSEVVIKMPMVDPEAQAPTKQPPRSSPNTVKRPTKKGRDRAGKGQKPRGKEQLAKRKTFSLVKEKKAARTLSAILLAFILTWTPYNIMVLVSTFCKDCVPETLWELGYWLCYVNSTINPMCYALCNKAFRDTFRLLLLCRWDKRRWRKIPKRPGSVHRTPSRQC
Method in brief: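 Compounds were tested at 15 concentrations in three independent runs. Dye-loaded CHRM1-CHO cells were exposed 5 min at room temperature before stimulation by acetylcholine added at 50nM. Intracellular calcium was read kinetically on FDSS for 3 min.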

[12] = biological target: Muscarinic acetylcholine receptor M1 (Homo sapiens) (UniProt P11229); experiment: Cholinergic receptor muscarinic 1 (CHRM1) small molecule agonists, cell-based qHTS assay (AID 1963589); further: nearly all actives have a fitted effect of over 35% in size
Method in brief: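 Cells were plated and incubated 18 h at 37 C/5% CO2, loaded with calcium dye for 1 h at 37 C, then treated with compounds in DMSO. Fluorescence was recorded kinetically at 1 sec intervals.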

[13] = cAMP Responsive Elements (CRE) small molecule agonists, cell-based qHTS assay (AID 1963590)
Method in brief: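 Cells carrying a CRE-driven beta-lactamase reporter (HEK 293T) are seeded, incubated overnight (18 h), and treated with test compounds for 3 h at 37 C; reporter activity is then detected with a FRET substrate after 2 h at room temperature.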

[14] = cAMP Responsive Elements (CRE) small molecule antagonists, cell-based qHTS assay (AID 1963591; active means well fitted inhibition curve with a large enough effect in the signal ratio in the repeat runs, not every such curve was filed as active; the % refers to the signal ratio; further: potency means the concentration at half of the fitted maximal effect)
Method in brief: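 Cells (CRE-bla HEK 293T, DMEM with 10% dialyzed FBS and 25 mM HEPES) are seeded and incubated 18 h. Compounds are added with NKH477 agonist at 0.25 uM final for 3 h, then FRET substrate for 2 h.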

[15] = biological target: Beta-2 adrenergic receptor (Homo sapiens) (UniProt P07550); experiment: Adrenergic beta2 receptor (ADRB2) small molecule antagonists, cell-based qHTS assay (AID 1963592); further: series mostly up to about 92 µM; nearly all actives have a fitted effect of over 50% in size
Beta-2 adrenergic receptor (Homo sapiens), sequence (P07550 whole entry, looked up): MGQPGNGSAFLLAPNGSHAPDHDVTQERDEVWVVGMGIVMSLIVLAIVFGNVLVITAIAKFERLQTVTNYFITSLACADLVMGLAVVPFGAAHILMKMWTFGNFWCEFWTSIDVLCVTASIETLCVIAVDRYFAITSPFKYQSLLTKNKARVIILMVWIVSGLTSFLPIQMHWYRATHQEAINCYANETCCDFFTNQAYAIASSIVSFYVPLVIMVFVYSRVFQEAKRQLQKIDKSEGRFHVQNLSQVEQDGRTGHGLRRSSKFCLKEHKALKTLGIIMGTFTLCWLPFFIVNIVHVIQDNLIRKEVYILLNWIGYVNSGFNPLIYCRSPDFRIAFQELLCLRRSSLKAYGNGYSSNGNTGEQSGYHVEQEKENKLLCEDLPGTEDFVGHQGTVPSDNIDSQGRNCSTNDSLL
Method in brief: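 Assay format: CHO-ADRB2 cells, 18-20hr seeding at 37C/5% CO2, then compound plus 1nM isoproterenol agonist mix for 0.5hr RT. Homogeneous time-resolved fluorescence cAMP detection after 1hr, expressed as 665/615 nm ratio.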

[16] = biological target: Beta-2 adrenergic receptor (Homo sapiens) (UniProt P07550); experiment: Adrenergic beta2 receptor (ADRB2) small molecule agonists, cell-based qHTS assay (AID 1963593);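 further: CHO cells stably overexpressing human ADRB2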
Method in brief: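 CHO cells stably over-expressing ADRB2 were plated overnight at 37C, then dosed with compounds plus a stimulation mix containing 100uM IBMX and 25uM Ro-20-1724 for 0.5hr at room temperature. cAMP was measured by HTRF competition, 1hr.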

[17] = biological target: D(2) dopamine receptor (Homo sapiens) (UniProt P14416); experiment: Dopamine D2 receptor (DRD2) small molecule agonists, cell-based qHTS assay (AID 1963594); further: nearly all actives have a fitted effect of over 35% in size; further: potency means the concentration at half of the fitted maximal effect
D(2) dopamine receptor (Homo sapiens), sequence (P14416 whole entry, looked up): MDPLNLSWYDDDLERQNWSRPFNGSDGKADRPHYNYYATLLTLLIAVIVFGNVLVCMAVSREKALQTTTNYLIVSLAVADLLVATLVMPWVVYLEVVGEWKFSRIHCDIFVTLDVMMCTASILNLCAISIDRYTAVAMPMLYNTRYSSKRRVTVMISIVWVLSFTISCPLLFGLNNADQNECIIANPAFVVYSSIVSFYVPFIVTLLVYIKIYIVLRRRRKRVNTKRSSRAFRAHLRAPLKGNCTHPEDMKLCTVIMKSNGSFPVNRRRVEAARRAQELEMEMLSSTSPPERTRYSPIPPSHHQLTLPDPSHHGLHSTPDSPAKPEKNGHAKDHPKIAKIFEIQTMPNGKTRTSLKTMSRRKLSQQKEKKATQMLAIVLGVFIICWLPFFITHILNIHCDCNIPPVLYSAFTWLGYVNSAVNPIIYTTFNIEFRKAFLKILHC
Method in brief: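 cAMP accumulation in DRD2-HEK293 cells measured by HTRF after 1 h detection; compounds added 10 min before NKH477 (200nM […]) forskolin-analogue stimulation, 30 min at room temperature, with Ro20-1724 present at 0.1 mM final.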

[18] = biological target: D(2) dopamine receptor (Homo sapiens) (UniProt P14416); experiment: Dopamine D2 receptor (DRD2) small molecule antagonists, cell-based qHTS assay (AID 1963595; active means well fitted inhibition curve with a large enough effect in the signal ratio in the repeat runs, with a control signal flat; the % refers to the signal ratio)
Method in brief: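 Antagonist mode in DRD2-HEK293 cells: after compound addition with 0.1 mM Ro20-1724, cells received quinpirole (12 nM) and NKH477 (200 nM) for 30 min at room temperature; HTRF cAMP read after 1 h detection.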

[19] = p53 small molecule agonists, cell-based qHTS assay with rat liver microsomes (AID 1963578)
Method in brief: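 p53RE-bla cells, 4,000/well, pre-incubated 5 h, then given compounds plus rat liver microsomes (0.5 mg/mL final) and NADPH (0.5 mg/mL final). Incubation 16 h at 37 C; beta-lactamase reporter read by LiveBLAzer fluorescence after 2 h at room temperature.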

[20] = p53 small molecule agonists, cell-based qHTS assay (AID 1963582; active means well fitted activation curve with a large enough effect in the signal ratio in the repeat runs, not every such curve was filed as active; the % refers to the signal ratio)
Method in brief: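 Cells carrying a p53-responsive bla reporter are treated with test compounds for 16 h at 37 C; beta-lactamase activity is then detected with LiveBLAzer B/G FRET substrate after 2 h at room temperature.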

Measured: Potency

NNCCO
not listed: [19] | [20]
inactive: all other assays above

O=C(Nc1ccccc1-c1ccc(Cl)cc1)c1cccnc1Cl
inactive: [1] | [3] | [4] | [5] | [19] | [7] | [10] | [12] | [18]
active: [2] 68.6 µM

N#Cc1c[nH]cc1-c1cccc2c1OC(F)(F)O2
not listed: [6] | [8] | [13] | [14] | [16] | [20]
inactive: all other assays above

ClCCCCBr
not listed: [18] | [19] | [20]
inactive: all other assays above

CCS(=O)(=O)CCSP(=O)(OC)OC
active: [2] 61.1 µM
not listed: [14] | [18] | [19]
inactive: all other assays above

O=C(NC(=O)c1c(F)cccc1F)Nc1ccc(OC(F)(F)C(F)OC(F)(F)F)c(Cl)c1 (stereo not drawn)
not listed: [14] | [18] | [19] | [20]
inactive: all other assays above

CNC(=O)O/N=C(\C)C(C)S(C)(=O)=O (stereo not drawn)
active: [2] 708 µM | [6] 316 µM
not listed: [19] | [20]
inactive: all other assays above

Cc1ccc(OP(=O)(Oc2ccccc2)Oc2ccccc2)cc1
not listed: [13] | [16] | [19] | [20]
inactive: all other assays above

CCOP(=O)(N=C1SCCS1)OCC
not listed: [12] | [19] | [20]
inactive: all other assays above

CCCCOC(=O)c1ccccc1N
active: [14] 61.4 µM
not listed: [13] | [16] | [19] | [20]
inactive: all other assays above

CCOP(=O)(SC(C)CC)N1CCSC1=O (stereo not drawn)
not listed: [16] | [19] | [20]
inactive: all other assays above

O=C1OC(=O)C2C1C1(Cl)C(Cl)=C(Cl)C2(Cl)C1(Cl)Cl (stereo not drawn)
not listed: [16] | [19] | [20]
inactive: all other assays above

CCC1(c2ccccc2)C(=O)N(COC)C(=O)N(COC)C1=O
active: [17] 10.6 µM
not listed: [12] | [14] | [19] | [20]
inactive: all other assays above

CCOP(=O)(O)C(N)=O
not listed: [16] | [19] | [20]
inactive: all other assays above

COc1cc(C[C@@H](C)N)c(OC)cc1C
active: [9] 0.0013 µM | [10] 0.0105 µM
not listed: [15] | [16] | [17] | [19] | [20]
inactive: all other assays above

CC(C)(C)OC(=O)c1ncn2c1[C@@H]1CCCN1C(=O)c1c(Br)cccc1-2
not listed: [13] | [14] | [17] | [19] | [20]
inactive: all other assays above

Cc1ccn2nc(S(=O)(=O)Nc3c(F)cccc3F)nc2n1
not listed: [16] | [19] | [20]
inactive: all other assays above
